# From PubChem BioAssay
# This excerpt belongs to a sample that is enriched for hits.
# Pf Dd2 growth: inhibitors of Plasmodium falciparum Dd2 growth. P. falciparum Dd2 growth, SYBR Green, 72 h. Potency, µM (highest dose often 28.9 µM), inactives show at the top dose activity, negative = inhibition, usual class: inhibitors. actives 4.3% (n = 120,000). AID 1347417; active = well fitted inhibition curve with a large enough effect;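 also: plate controls were DMSO vehicle for no effect and reference drug for full effect; nearly all actives have a fitted effect of over 65% in size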
#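 Readout: SYBR Green fluorescence, 485 nm excitation, 535 nm emission, after ~16 h lysis at 37C. Before that, Dd2-infected red cells (2.5% hematocrit) grew 72 h with compound, 29 uM top final concentration.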
# * hit, by the source's call; i = inactive; [ ] = another dose, or the depositor's remark. Potency is read from the fitted curve at half-maximal effect.
SMILES,Pf Dd2 growth
Cc1ccc(Cl)cc1NC(=O)Cn1c(=O)n(Cc2ccc(C(=O)NCc3ccc4c(c3)OCO4)cc2)c(=O)c2ccccc21,-17%
CN(Cc1ccccc1)C1CCOC2(CCN(C(=O)NC3CCCC3)CC2)C1 (stereo unspecified),6.3µM*
O=C(Nc1cccc(C(F)(F)F)c1)N[C@@H]1C[C@H](CO)[C@@H](O)[C@H]1O,-15%[44.1 µM]
CCOc1ccc(NC(=O)CC2C(=O)N(c3ccccc3)C(=O)N2C2CCCC2)cc1 (stereo unspecified),-10%
O=C(O)c1cccc(C2CCCN(C(=O)CCn3nnc4ccccc43)C2)c1 (stereo unspecified),-8%
O=C(NCc1ccccc1)N1CCN2C(=O)N(C3CCCCC3)C[C@H]2C1,-8%[44.1 µM]
O=C(CN1C(=O)C(c2ccccc2)=NC12CCCCCC2)NC1CCCC1,i
COc1ccc(C(=O)N2CCC(C(=O)N3CCCCCCNC(=O)CC3)CC2)cc1,-23%
CC(C)n1ccc2c(NC(=O)Cn3nc4c(cc3=O)CCCCC4)cccc21,-26%
Cc1ccc(NC(=O)c2cc(S(=O)(=O)NC3CCCCCC3)ccc2F)cc1F,4.5µM*
COc1nccnc1NC1CCN(C(=O)c2cccc(C)c2)CC1,40%[5.79 µM]
Cc1ccc(N2C(=O)CSC23C(=O)N(Cc2ccccc2F)c2ccccc23)cc1F (stereo unspecified),i
O=C(NC1CCCCC1)N[C@H]1CCN2C(=O)c3ccc(Cl)cc3NC(=O)[C@H]12,i
CCCN1CCC(N2CCC(C(=O)Nc3cccc(-c4cccc(F)c4)c3)CC2)CC1,2.2µM*
CCC1(N2CCN(S(=O)(=O)c3cccc(C#N)c3)CC2)CCN(C(=O)C(C)C)C1 (stereo unspecified),i
COc1ccccc1CNC(=O)Cn1c(=O)ccc2cc(S(=O)(=O)N3CCC(C)CC3)ccc21,11%
Cc1ccc(Cl)cc1NC(=O)c1sc2nc(C)c(C)c(C)c2c1N,8%
O=C(Cc1ccsc1)N1CCC(Cc2nc(-c3ccc(F)cc3)no2)CC1,-5%
CC1=C[C@@H](CNCc2ccccc2O)[C@H](C(C)C)C[C@H]1Cc1nc2c(C)cccc2[nH]1,-25%[44.1 µM]
COCCC(=O)N1CCCOCCNC(=O)[C@@H]2CCC[C@@H]21,13%
CCOC(=O)c1cccc(NC(=O)CCn2nc(C)c3c(C)n(-c4ccccc4)nc3c2=O)c1,2.5µM*
COc1cccc(-c2cc(C(=O)Nc3ccc(Br)c(C)c3)[nH]n2)c1,-26%
CCC(=O)N1Cc2ccccc2CC2(CCCN2Cc2ccc(OC)cc2)C1 (stereo unspecified),-6%
CCN(CC)Cc1cnc2c(C(=O)N3CC[C@H]4CNC[C@H]43)cnn2c1,-6%
COc1ccc(-c2onc(C)c2C)cc1S(=O)(=O)N1CCC(C)CC1,15%
SMILES,Pf Dd2 growth
CO[C@H]1C(=O)N(C2CCN(C(=O)Nc3ccccc3)CC2)[C@H]1c1ccncc1,-7%
Cc1ccc(CSc2nnc(-n3c(=O)c(C#N)cc4c(=O)n5cc(C)ccc5nc43)s2)cc1,32%
Cc1ccc(N(CC(=O)N[C@H]2CC[C@H]2N)S(C)(=O)=O)cc1,-1%
CN(CC1CCOCC1)C(=O)c1cc(F)ccc1Cl,12%
C[C@H]1[C@@H]2[C@@H](O)C([C@H](C)C(=O)NCc3ccccc3)CC[C@@]2(C)CC[C@@H]1NC(=O)c1ccc(C#N)cc1 (stereo partly specified),i
COC(=O)[C@@H]1Cc2c([nH]c3ccccc23)[C@H]2C[C@@H](NCCN(C)C)C[C@@H](c3cccc(Cl)c3)N21,2.8µM*
CC(=O)Nc1cccc(-c2csc(CN3CCCC(C)(NC(C)=O)C3)c2)c1 (stereo unspecified),i
COc1cccc(C(=O)N2CCC3(CC2)NC(=O)N(c2ccccc2)N3)c1,i
COc1ccc(Nc2cnc3ccc(-c4cccc(CO)c4)nn23)cc1,i
Cc1noc(-c2ccn3c(CNC(=O)c4ccccc4Cl)nnc3c2)n1,0.28µM*
Cn1cc([C@@H](NC(=O)c2ccccc2N2CCCC2)C2CC(O)C2)cn1 (stereo partly specified),-15%
COc1ccc(C(=O)N[C@@H]2CCC[C@@H]2C(=O)NCc2cccc(F)c2)cn1,0%
Cc1ccccc1C(=O)NC1CCN(c2cc(-c3ccc(Cl)cc3)[nH]n2)CC1,i
Cc1nnc(N2CCC(C(=O)NCCc3ccccc3Cl)CC2)c2nn(-c3ccccc3)c(C)c12,11µM*
COc1ccc(-n2nc(C)c([C@@H]3C=C[C@@H](NCc4ccccc4)C3)c2C)cc1,2.8µM*
COc1cc(C)c(CN2CCCn3nc(C(=O)N4CCCC4)cc3C2)cc1C,-14%
COc1ccc(C(=O)NC[C@@H]2C=C(C)[C@H](CC(=O)N3CCOCC3)C[C@H]2C(C)C)cc1,-30%[44.1 µM]
Cc1ccc(OCc2nc(C3CCCCN3C(=O)c3cc(F)ccc3F)no2)cc1 (stereo unspecified),i
Cc1ccc(-c2nc(CCNC(=O)c3ccc(C)c(C)c3)cs2)cc1,14%
CCOc1ccc(NC(=O)Cn2nc3n(c2=O)CCCCC3)cc1,27%
CC1CN(c2ccc(Cl)cc2)C(=O)CN1C(=O)CCn1cccc1 (stereo unspecified),-11%
O=C(NCCc1ccccc1)c1ccc(Cn2c(SCc3cccc(F)c3)nc3cccnc32)cc1,13µM*
COc1ccc2c(c1)CCc1sc(NC(=O)c3ccc(Br)cc3)nc1-2,-2%
CCc1nc2ccc(C(=O)NCCc3ccc(OC)c(OC)c3)cc2nc1CC,8%
CN(C)Cc1nnc(C2CCN(C(=O)Nc3cccc(C#N)c3)CC2)n1C,-8%
SMILES,Pf Dd2 growth
CCN1CCN(C(=O)c2ccc3c(c2)N(Cc2ccc(Cl)cc2)C(=O)c2ccccc2S3=O)CC1 (stereo unspecified),0.5µM*
Cc1cc(C)cc(N2C(=O)CSC23C(=O)N(CC(N)=O)c2ccccc23)c1 (stereo unspecified),-13%
COc1ccccc1-c1noc(-c2ccc(N3CCN(c4ccccc4)CC3)c([N+](=O)[O-])c2)n1,10µM*
O=C(Nc1cccc(-c2ccc(N3CCCC3)nn2)c1)Nc1c(F)cccc1F,-30%
COc1ccccc1C1CCCN1C(=O)CCCn1nnnc1CN1CCOCC1 (stereo unspecified),-11%
O=C(CCn1ccc(=O)[nH]c1=O)NC1CCCN(CCCc2ccccc2)C1 (stereo unspecified),-10%
COCCNC(=O)c1cc(C2CC2)nc2c1c(C1CCCN1)nn2C (stereo unspecified),-5%
Cc1ccc(-c2ncc[nH]2)o1,56%[76.6 µM]
O=C(c1cccs1)N(Cc1cccnc1)c1nc2c(F)cc(F)cc2s1,i
O=C1NCCCCCN(C(=O)NC2CCCCC2)[C@@H]2C[C@@H](C(=O)N3CCc4ccccc4C3)C[C@H]12,8.9µM*
Cc1noc(C2CC3(CCN(C(=O)c4nccn4C)CC3)CN2C)n1 (stereo unspecified),1%
Cc1nc2cccnc2n1CC1CCCN(C(=O)Nc2ccccc2Cl)C1 (stereo unspecified),i
CNC(=O)[C@@H]1CN(S(=O)(=O)c2ccc3c(c2)CCC3)C[C@H]1c1n[nH]c(C)n1,-11%
CCCc1nnc(C[C@@H]2C[C@@H](C(C)C)[C@H](CN3CCN(C(C)=O)CC3)C=C2C)o1,11µM*
O=S(=O)(Nc1nc2n(n1)C(c1ccc(F)cc1)C=C(c1ccccc1)N2)c1ccccc1 (stereo unspecified),0%
Cc1ccc(C)c(CN2C(=O)c3ccccc3S(=O)(=O)c3ccc(C(=O)NCc4ccccc4)cc32)c1,7.1µM*
CCn1cc2nc(SCc3ccc(F)cc3)n(Cc3ccc(Cl)cc3)c(=O)c2n1,-4%
FC(F)(F)CN1C2CCC1CN(c1cnc3ccccc3c1)C2,-27%
C=CCNS(=O)(=O)c1ccc(C(=O)NC(C)c2ncnn2CCC)cc1 (stereo unspecified),-2%
